Some test systems named below: T-47D breast; BT-549 breast; MDA-MB-435 melanoma; SW-620 colon; MCF7 breast; HCT-116 colon; HCC-2998 colon; KM12 colon.
Holding throughout (assay): NCI-60 one-dose screen, 48 h (100 = growth as untreated, 0 = no growth, -100 = all killed)
Common to all, as to settings: 10 µM unless noted

The structures appear in SMILES notation. This is part of a sample that, as a whole, favours compounds with a hit. Of some 83,000 tested, about 20% had one in any assay.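 Activity criterion: percent growth below 10, measured after cells in 96-well plates were exposed to a single compound concentration for 48 hours.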 Values without a mark were called inactive. The source made the active and inactive calls.

Consider `C=CC(=O)NCc1cccc(Nc2ncc(Br)c(NCCCNC(=O)C3CCC3)n2)c1`, for which the growth was -12% (active) in the assay on T-47D breast; -50.2% (active) with BT-549 breast; -51.4% (active) with MDA-MB-435 melanoma; 0.584% (active) in the assay on SW-620 colon; 1.62% (active) in the assay with MCF7 breast; 4.93% (active) in the assay with HCT-116 colon. For the same molecule, the growth in the assay on HCC-2998 colon is -48.6% (active).

As to `CCOC(=O)c1c(NC(=S)Nc2ccc([N+](=O)[O-])cc2)sc2c1CCCCC2`, the growth is 58.9% with T-47D breast; 86.3% in the assay with BT-549 breast; 88.2% in the assay with MDA-MB-435 melanoma; 98.8% in the assay on SW-620 colon; 70.1% with MCF7 breast; 70.5% in the assay with HCT-116 colon. The growth in the assay with HCC-2998 colon was 96.8%.

Take `C#CCOC(=O)C(N)CSSCC(N)C(=O)O` (stereo not given): the growth is 100% in the assay with T-47D breast; 104% in the assay with BT-549 breast; 89.1% with MDA-MB-435 melanoma; 85% in the assay on SW-620 colon; 99.5% in the assay on MCF7 breast; 91.8% in the assay with HCT-116 colon. For the same molecule, the growth in the assay on HCC-2998 colon is 101%.

Turning to `Cc1[nH]c(C(=O)Nc2ccccc2OC2CCNC2)c(Cl)c1Cl` (stereo not given), the growth is 83.2% with T-47D breast; 88% in the assay with BT-549 breast; 86.4% in the assay with MDA-MB-435 melanoma; 79.8% with SW-620 colon; 67.3% in the assay on MCF7 breast; 42.8% in the assay on HCT-116 colon. Moreover, the growth with HCC-2998 colon was 94.4%.

For `COc1cccc(C2C3=C(COC3=O)N(CCO)c3cc4c(cc32)OCCO4)c1` (stereo not given), the growth in the assay with T-47D breast is 65.3%; with BT-549 breast, 14.5%; in the assay with MDA-MB-435 melanoma, -28.2% (active); in the assay with SW-620 colon, 17.7%; with MCF7 breast, 13.1%; in the assay with HCT-116 colon, 3.53% (active). In addition, the growth in the assay on HCC-2998 colon was 4.51% (active).

For `CCCCCCC/C=N/NC(=O)c1ccc(-n2cc(-c3ccccc3)nn2)cc1`, the growth is 95.4% with T-47D breast; 82.1% in the assay with BT-549 breast; 90.8% with MDA-MB-435 melanoma; 95.6% with SW-620 colon; 85.9% in the assay with MCF7 breast; 97.5% in the assay with HCT-116 colon. Further, the growth in the assay with HCC-2998 colon was 88%.

Consider `C=C(C)[C@@H]1CC[C@]2(COC(=O)c3cccnc3)CC[C@]3(C)[C@H](CC[C@@H]4[C@@]5(C)CCCN(C(=O)c6cccnc6)C(C)(C)[C@@H]5CC[C@]43C)[C@@H]12`, for which the growth with T-47D breast is 31.3%; with BT-549 breast it was 51.9%; with MDA-MB-435 melanoma, 38.3%; with SW-620 colon, 32.2%; in the assay on MCF7 breast, 25.6%; with HCT-116 colon it was 28.1%. Also, the growth in the assay with HCC-2998 colon is 50.1%.

As to `COc1ccc(C(=O)/C=C/Nc2cc(-c3ccccc3)nn2-c2ccccc2)cc1`, the growth with T-47D breast is 82%; with BT-549 breast, 103%; with MDA-MB-435 melanoma, 99.2%; in the assay on SW-620 colon, 84.2%; in the assay on MCF7 breast it was 87.9%; with HCT-116 colon, 85.9%. Moreover, the growth with HCC-2998 colon was 99.4%.

As for `C=C(C)[C@@H]1CC[C@]2(COCCCNCCCN)CC[C@]3(C)[C@H](CC[C@@H]4[C@@]5(C)CC[C@H](OCCCN)C(C)(C)[C@@H]5CC[C@]43C)[C@@H]12`, the growth is -65.2% (active) with T-47D breast; 99.6% with BT-549 breast; -91.2% (active) with MDA-MB-435 melanoma; -80.8% (active) in the assay on SW-620 colon; -77.9% (active) in the assay on MCF7 breast; -82.5% (active) in the assay with HCT-116 colon. In addition, the growth in the assay with HCC-2998 colon is -24.8% (active).

`O=C(CNc1ncco1)Nc1ccc(S(=O)(=O)c2ccc(NC(=O)CNc3ncco3)cc2)cc1`: the growth was 29.3% with T-47D breast; 43.9% with BT-549 breast; 3.01% (active) with MDA-MB-435 melanoma; -82% (active) in the assay on SW-620 colon; 18.9% with MCF7 breast; -80.7% (active) in the assay with HCT-116 colon. Further, the growth in the assay with HCC-2998 colon was 76.4%.

On to `COc1cc(NC(=O)c2cncnc2Nc2ccc3c(ccn3Cc3cccc(F)c3)c2)cc(OC)c1`, for which the growth in the assay with T-47D breast was 70.9%; in the assay with BT-549 breast, 68.1%; with MDA-MB-435 melanoma, -4.76% (active); in the assay with SW-620 colon, 29.6%; in the assay on MCF7 breast, 28.2%; with HCT-116 colon, 44.5%. In addition, in the assay with HCC-2998 colon, the growth is 72.9%.

For the molecule `c1ccc2[nH]c(-c3ccc(-c4nccc5c4[nH]c4ccccc45)cc3)nc2c1`, the growth with T-47D breast is 34.4%; with BT-549 breast it was 73.7%; in the assay with MDA-MB-435 melanoma it was 59.7%; in the assay with SW-620 colon it was 68.5%; in the assay with MCF7 breast, 30.4%; in the assay on HCT-116 colon, 16.3%. Moreover, in the assay on HCC-2998 colon, the growth was 74%.

Take `COc1cc(/C=C2\CN(S(=O)(=O)c3ccc(C)cc3)C/C(=C\c3cc(CN4CCCC4)c(O)c(OC)c3)C2=O)cc(CN2CCCC2)c1O`: the growth in the assay on T-47D breast is 40%; in the assay on BT-549 breast it was 12.7%; in the assay with MDA-MB-435 melanoma, -76.8% (active); in the assay on SW-620 colon, -68.1% (active); with MCF7 breast, -25.5% (active); in the assay with HCT-116 colon, -91.7% (active). The growth in the assay on HCC-2998 colon was -89.5% (active); in the assay with KM12 colon it was -63.9% (active).

With `COc1nc2ccccc2cc1/C=[N+](\[O-])c1ccccc1`, the growth was 58.9% in the assay with T-47D breast; 86.7% with BT-549 breast; 42.2% in the assay with MDA-MB-435 melanoma; 28.4% with SW-620 colon; 28.6% with MCF7 breast; 10.2% with HCT-116 colon. In addition, the growth in the assay with HCC-2998 colon is 105%.

With `C1=C2CCCC3=Cc4ccccc4OC23Oc2ccccc21`, the growth with T-47D breast was 31.9%; in the assay on BT-549 breast, 26.4%; with MDA-MB-435 melanoma, -41.6% (active); with SW-620 colon, 18.1%; with MCF7 breast it was 13.5%; in the assay with HCT-116 colon, 24%. Moreover, the growth in the assay with HCC-2998 colon is 58.4%.

For the molecule `CC/C(=C(/c1ccc(Cl)cc1)c1ccc(OCCN2CCCCCC2)cc1)c1ccccc1`, the growth was 68.5% in the assay on T-47D breast; 114% with BT-549 breast; 90.5% in the assay on MDA-MB-435 melanoma; 44.7% with SW-620 colon; 76.3% in the assay on MCF7 breast; 62.7% with HCT-116 colon. Moreover, in the assay on HCC-2998 colon, the growth is 97.8%.

With `O=C(Cn1cc(CSc2nc3ccccc3o2)nn1)Nc1ccc([N+](=O)[O-])cc1`, the growth in the assay with T-47D breast was 87.9%; with BT-549 breast, 96.7%; with MDA-MB-435 melanoma, 99.1%; in the assay with SW-620 colon it was 102%; in the assay on MCF7 breast, 96.8%; with HCT-116 colon, 97.6%. For the same molecule, the growth with HCC-2998 colon is 110%.

The values above are taken from PubChem BioAssay (NCI).
